Bioassay records as filed in PubChem BioAssay.
miR122 inh: activators of miR-122 sensor in Huh7 cells | Huh7 psiCHECK-miR122 Renilla luciferase sensor, 48 h | activation, % at 12.5 µM | 0.14% of 340,000 active;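 active = mean activation of 30% or more, with every replicate also reaching 30%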;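 note: 0% = median of neutral control wells and 100% = median of positive control wells; higher luciferase signal means stronger suppression of miR-122 activity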
Starred values were filed as active, the others as inactive. This excerpt belongs to a sample that is enriched for hits.

Results for COCC#Cc1ccc2c(c1)O[C@@H](CN(C)Cc1cncnc1)[C@@H](C)CN([C@@H](C)CO)S2(=O)=O ?
miR122 inh: -4

Results for COc1cc(-c2nnc3sc(C4CCCCC4)nn23)cc(OC)c1OC ?
miR122 inh: 32*

How did CCCC(=O)Nc1ccc2c(c1)C(=O)N(C)[C@H]1CC[C@@H](CC(=O)NCC(F)(F)F)O[C@H]1CO2 do in these assays?
miR122 inh: -143

How did CCc1ccccc1NC(=O)CN(C)C(=O)Cn1ncc(Cl)c(Cl)c1=O do in these assays?
miR122 inh: 63*

What do the screens show for `C[C@H]1CN([C@@H](C)CO)C(=O)c2cc(C#CC3(O)CCCC3)cnc2O[C@@H]1CN(C)Cc1cncnc1`?
miR122 inh: 2

Results for COc1cccc(C#Cc2ccc3c(c2)O[C@@H](CN(C)C(=O)CN2CCOCC2)[C@@H](C)CN([C@H](C)CO)S3(=O)=O)c1 ?
miR122 inh: 5

Results for C[C@@H]1CN([C@@H](C)CO)C(=O)c2cc(-c3cccc(F)c3)cnc2O[C@@H]1CN(C)C(=O)c1cccc(F)c1 ?
miR122 inh: 5

How did C[C@H](CO)N1C[C@H](C)[C@@H](CN(C)Cc2cccc(F)c2)Oc2ncc(C3=CCCCC3)cc2C1=O do in these assays?
miR122 inh: -9

Results for COCC#Cc1cnc2c(c1)C(=O)N([C@H](C)CO)C[C@@H](C)[C@H](CN(C)C(=O)Nc1ccccc1OC)O2 ?
miR122 inh: 2

How did C[C@@H]1CN([C@H](C)CO)C(=O)c2cc(-c3cccnc3)cnc2O[C@H]1CN(C)S(C)(=O)=O do in these assays?
miR122 inh: -2

How did COc1ccc(OC)c(NS(=O)(=O)c2ccc(N3CCCC3=O)cc2)c1 do in these assays?
miR122 inh: -120

What do the screens show for `C[C@H](NC(=O)C[C@@H]1CC[C@H]2[C@H](COc3ccc(NS(=O)(=O)c4ccc(Cl)cc4)cc3C(=O)N2C)O1)c1ccccc1`?
miR122 inh: 37*

Results for CNC(=O)C[C@@H]1CC[C@@H]2[C@H](COc3ccc(NC(=O)NC(C)C)cc3C(=O)N2C)O1 ?
miR122 inh: 53*

How did C[C@H]1CN([C@@H](C)CO)C(=O)c2cc(-c3ccc(F)cc3)cnc2O[C@H]1CN(C)C(=O)c1ccccn1 do in these assays?
miR122 inh: -6

Results for CC(C)NC(=O)Nc1ccc2c(c1)CC(=O)N([C@H](C)CO)C[C@@H](C)[C@@H](CN(C)Cc1ccc(Oc3ccccc3)cc1)O2 ?
miR122 inh: -97

Results for C[C@@H]1CN([C@H](C)CO)S(=O)(=O)c2ccc(C#CC3CC3)cc2O[C@@H]1CN(C)C(=O)c1cccc(F)c1 ?
miR122 inh: 44*

What do the screens show for `CCCC#Cc1cnc2c(c1)C(=O)N([C@H](C)CO)C[C@H](C)[C@H](CN(C)C(=O)Cc1ccccc1)O2`?
miR122 inh: -1

How did C[C@H]1CN([C@@H](C)CO)S(=O)(=O)c2ccc(-c3ccncc3)cc2O[C@@H]1CN(C)Cc1cncnc1 do in these assays?
miR122 inh: -9

How did CC(C)CC#Cc1cnc2c(c1)C(=O)N([C@@H](C)CO)C[C@@H](C)[C@@H](CN(C)C(=O)Cc1ccccc1)O2 do in these assays?
miR122 inh: 9

How did CCCN(C)C[C@@H]1Oc2cc(C#CC3(O)CCCC3)ccc2S(=O)(=O)N([C@H](C)CO)C[C@@H]1C do in these assays?
miR122 inh: 10

How did CCC(=O)Nc1ccc2c(c1)OC[C@@H](C)N(C(=O)c1ccncc1)C[C@@H](C)[C@H](OC)CN(C)C2=O do in these assays?
miR122 inh: 1

How did C[C@@H]1CN([C@H](C)CO)C(=O)c2cc(/C=C/c3ccccc3)cnc2O[C@H]1CN(C)Cc1ccccc1F do in these assays?
miR122 inh: -31

How did C[C@H]1CN([C@@H](C)CO)S(=O)(=O)c2ccc(C#Cc3ccccn3)cc2O[C@H]1CN(C)Cc1cccc(F)c1 do in these assays?
miR122 inh: 1

How did CCCNC(=O)N(C)C[C@H]1Oc2ncc(C#C[C@H](C)O)cc2C(=O)N([C@H](C)CO)C[C@@H]1C do in these assays?
miR122 inh: 1

Results for C[C@@H]1CN([C@@H](C)CO)S(=O)(=O)c2ccc(C#Cc3ccncc3)cc2O[C@H]1CN(C)C(=O)C1CCCCC1 ?
miR122 inh: 7

How did CCCNC(=O)N(C)C[C@H]1Oc2cc(-c3ccccc3)ccc2S(=O)(=O)N([C@H](C)CO)C[C@@H]1C do in these assays?
miR122 inh: -32

Results for COc1cccc(C#Cc2ccc3c(c2)O[C@H](CN(C)C(=O)CN2CCOCC2)[C@H](C)CN([C@H](C)CO)S3(=O)=O)c1 ?
miR122 inh: 4

How did CCNC(=O)Nc1ccc2c(c1)C(=O)N(C)[C@H]1CC[C@H](CC(=O)NCCN3CCCC3)O[C@@H]1CO2 do in these assays?
miR122 inh: 37*

What do the screens show for `CC(=O)Nc1ccc2c(c1)C(=O)N(C)[C@H]1CC[C@@H](CC(=O)NCc3ccc(Cl)cc3)O[C@H]1CO2`?
miR122 inh: -130

What do the screens show for `OCc1ccc(-c2nn(Cc3ccccc3)c3ccccc23)o1`?
miR122 inh: 54*
